Reference: PubChem BioAssay (EPA / NIEHS)
Several values for one entry are separate records, joined by “and”; a condition that tells them apart may be missing. Equal values may be shown once. Inconclusive results are not listed. Some compounds were tested as several samples or in several runs, with calls that do not always agree. Activity calls are given as the source filed them. How the source made its calls: active means hit-call score of the fitted dose curve at least 0.9, where 1 is the maximum; inconclusive means response in the unintended direction; inactive means score below 0.9.

Experiments:
[1] = ATG_XTT_Cytotoxicity: Cytotoxicity Assessment in the Attagene TRANS-FACTORIAL HepG2 Assay (AID 2283584)
Outline: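 HepG2 human liver cells, transiently transfected with multiple GAL4-UAS reporter units, were dosed and read at 24 h by XTT as cell number. Loss of signal was fitted relative to DMSO negative control baseline.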

[2] = TOX21_p53_BLA_p2_viability: Viability Assessment in the Tox21 HCT-116 p53 Agonism Beta-lactamase Assay, Phase 2 (AID 2283591);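 further: compound exposure lasted 16 h at 37 °C; actives lower the ATP signal meaning cytotoxicity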
Outline: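 Cytotoxicity readout: CellTiter-Glo ATP luminescence, 30 min at room temperature, after the beta-lactamase read. Cells were HCT116 exposed 16 h at 37C to compounds pin-transferred at 217-fold dilution from DMSO stocks.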

[3] = target: Cellular tumor antigen p53 (Homo sapiens) (UniProt P04637); experiment: TOX21_p53_BLA_p2_ratio: Tox21 HCT-116 p53 Agonism Beta-lactamase Assay, Ratio, Phase 2 (AID 2283592)
Outline: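 Ratio endpoint: beta-lactamase cleavage of CCF4-AM, blue (460 nm) over green (530 nm). HCT116 reporter line; 16 h treatment, 37C; substrate 2 h RT.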

[4] = TOX21_p53_BLA_p3_viability: Viability Assessment in the Tox21 HCT-116 p53 Agonism Beta-lactamase Assay, Phase 3 (AID 2283593);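 further: cells exposed to compound for 16 h before reading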
Outline: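 Cellular ATP was quantified by CellTiter-Glo luminescence, read after 30 min at room temperature. Beforehand, HCT116 cells (4000/well) received compound 5 h post-seeding, 217-fold diluted from DMSO, then incubated 16 h at 37C.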

[5] = target: Cellular tumor antigen p53 (Homo sapiens) (UniProt P04637); experiment: TOX21_p53_BLA_p3_ratio: Tox21 HCT-116 p53 Agonism Beta-lactamase Assay, Ratio, Phase 3 (AID 2283596)
Outline: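 Cells were seeded at 4000/well, rested 5 h at 37C, then dosed with DMSO compound solutions (217-fold dilution) for 16 h. CCF4-AM substrate was loaded for 2 h at room temperature, and the 460/530 nm emission ratio was fitted for gain of signal versus DMSO.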

[6] = TOX21_p53_BLA_p4_viability: Viability Assessment in the Tox21 HCT-116 p53 Agonism Beta-lactamase Assay, Phase 4 (AID 2283597);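 further: hits lower the luminescence signal meaning cytotoxicity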
Outline: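 Cytotoxicity was inferred from loss of CellTiter-Glo luminescence. HCT116 cells had been dosed with compounds after 5 h plating, incubated 16 h at 37C and 5% CO2, and exposed to the CCF4-AM substrate for 2 h.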

[7] = target: Cellular tumor antigen p53 (Homo sapiens) (UniProt P04637); experiment: TOX21_p53_BLA_p5_ratio: Tox21 HCT-116 p53 Agonism Beta-lactamase Assay, Ratio, Phase 5 (AID 2283599)
Outline: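 Beta-lactamase reporter ratio (blue 460 nm over green 530 nm, 405 nm excitation) after 2 h CCF4-AM loading, in HCT-116 cells exposed 16 h at 37 C to compounds pinned at 217-fold dilution. Increases relative to DMSO baseline scored.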

[8] = TOX21_p53_BLA_p5_viability: Viability Assessment in the Tox21 HCT-116 p53 Agonism Beta-lactamase Assay, Phase 5 (AID 2283600)
Outline: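 Luciferase-coupled ATP quantitation of cells treated for 16 h (37C, 5% CO2) with test chemicals delivered in DMSO via a 217-fold dilution; 4000 cells/well; reagent incubated 30 min at room temperature before luminescence reading.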

[9] = target: Cellular tumor antigen p53 (Homo sapiens) (UniProt P04637); experiment: TOX21_p53_BLA_p4_ratio: Tox21 HCT-116 p53 Agonism Beta-lactamase Assay, Ratio, Phase 4 (AID 2283601)
Outline: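 Signal is the blue/green (460nm/530nm) ratio of cleaved versus uncleaved CCF4-AM substrate, read after 2 h substrate loading. Cells were HCT116 carrying the p53-responsive beta-lactamase reporter, dosed 16 h at 37C, 5% CO2; CellTiter-Glo measured in parallel.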

Cellular tumor antigen p53 (Homo sapiens), sequence (P04637 whole entry, looked up): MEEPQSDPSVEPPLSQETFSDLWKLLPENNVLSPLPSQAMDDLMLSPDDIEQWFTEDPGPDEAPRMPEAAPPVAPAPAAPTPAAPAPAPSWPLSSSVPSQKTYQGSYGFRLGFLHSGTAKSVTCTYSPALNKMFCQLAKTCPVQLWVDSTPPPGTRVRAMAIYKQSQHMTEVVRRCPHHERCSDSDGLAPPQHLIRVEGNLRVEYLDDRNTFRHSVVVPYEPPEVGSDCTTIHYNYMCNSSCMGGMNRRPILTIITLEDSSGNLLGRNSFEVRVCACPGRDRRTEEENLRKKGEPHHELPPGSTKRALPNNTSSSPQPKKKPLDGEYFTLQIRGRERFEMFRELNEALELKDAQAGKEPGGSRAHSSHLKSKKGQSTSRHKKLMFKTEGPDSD

C[C@H]1O[C@@H](O[C@H]2[C@@H](O)C[C@H](O[C@H]3[C@@H](O)C[C@H](O[C@H]4CC[C@@]5(C)[C@H](CC[C@@H]6[C@@H]5CC[C@]5(C)[C@@H](C7=CC(=O)OC7)CC[C@]65O)C4)O[C@@H]3C)O[C@@H]2C)C[C@H](O)[C@@H]1O
outcome [1]: inactive | AC50 [2]: 35.6 nM (active) and 51.1 nM (active) | outcome [3]: inactive | AC50 [4]: 30 nM (active) and 51.3 nM (active) | outcome [5]: inactive | AC50 [6]: 40.5 nM (active) and 66.7 nM (active) | outcome [7]: inactive | AC50 [8]: 28 nM (active) | outcome [8]: inactive | outcome [9]: inactive

CC(Br)C(=O)O (centres undefined)
outcome [1]: inactive | outcome [2]: inactive | outcome [3]: inactive | outcome [4]: inactive | outcome [5]: inactive | outcome [6]: inactive | outcome [7]: inactive | outcome [8]: inactive | outcome [9]: inactive

COc1cccc(C=O)c1
outcome [1]: inactive | outcome [2]: inactive | outcome [3]: inactive | outcome [4]: inactive | outcome [5]: inactive | outcome [7]: inactive | outcome [8]: inactive | outcome [9]: inactive

Cl/C=C\C[N+]12CN3CN(CN(C3)C1)C2
outcome [1]: inactive | outcome [2]: inactive | outcome [3]: inactive | outcome [4]: inactive | outcome [5]: inactive | outcome [7]: inactive

C1CCC(NC2CCCCC2)CC1
outcome [1]: inactive | outcome [2]: inactive | outcome [3]: inactive | outcome [4]: inactive | outcome [5]: inactive | outcome [6]: inactive | outcome [7]: inactive | outcome [8]: inactive | outcome [9]: inactive

BrCCBr
outcome [1]: inactive | outcome [2]: inactive | outcome [3]: inactive | outcome [4]: inactive | outcome [5]: inactive | outcome [8]: inactive

COc1ccc(C=O)cc1
outcome [1]: inactive | outcome [2]: inactive | outcome [3]: inactive | outcome [5]: inactive | outcome [7]: inactive | outcome [9]: inactive

Cc1ccccc1C(=O)Nc1cccc(OC(C)C)c1
outcome [1]: inactive | outcome [2]: inactive | outcome [3]: inactive | outcome [4]: inactive | outcome [6]: inactive | outcome [7]: inactive | outcome [8]: inactive | outcome [9]: inactive

CC(=O)OC(c1ccccc1)C(Cl)(Cl)Cl (centres undefined)
outcome [1]: inactive | outcome [2]: inactive | outcome [3]: inactive | outcome [4]: inactive | outcome [5]: inactive | outcome [6]: inactive | outcome [7]: inactive | outcome [9]: inactive

N#Cc1ccccn1
outcome [1]: inactive | outcome [2]: inactive | outcome [3]: inactive | outcome [5]: inactive | outcome [6]: inactive | outcome [7]: inactive | outcome [8]: inactive | outcome [9]: inactive

Clc1ccc(C2(Cn3cncn3)CC(Br)CO2)c(Cl)c1 (centres undefined)
outcome [1]: inactive | outcome [2]: inactive | AC50 [3]: 69.2 µM (active) | outcome [4]: inactive | outcome [5]: inactive | outcome [6]: inactive | outcome [7]: inactive | outcome [8]: inactive | outcome [9]: inactive

Clc1ccc(COC(Cn2ccnc2)c2ccc(Cl)cc2Cl)cc1 (centres undefined)
outcome [1]: inactive | AC50 [2]: 64.8 µM (active) and 73 µM (active) and 33.7 µM (active) | AC50 [3]: 60.3 µM (active) and 33.3 µM (active) and 23.5 µM (active) | AC50 [4]: 72.9 µM (active) and 73.5 µM (active) and 23 µM (active) | AC50 [5]: 66.3 µM (active) and 45.5 µM (active) and 34.6 µM (active) | AC50 [7]: 79.1 µM (active) and 60.7 µM (active) and 38.7 µM (active) | AC50 [8]: 85.2 µM (active) and 75.6 µM (active) and 36.2 µM (active)

CCC(=O)c1ccccc1
outcome [1]: inactive | outcome [2]: inactive | outcome [3]: inactive | outcome [7]: inactive | outcome [8]: inactive
